# Test results: PubChem BioAssay AID504333 (National Center for Advancing Translational Sciences (NCATS), 2011)
# The whole screen tested about 360,000 compounds, of which about 16,000 (4.4%) were called active. Not shown: some 9% with an inconclusive outcome. Calls follow the shape of the dose curve; as a rule, active = well fitted inhibition curve with a large enough effect; inconclusive = small, poorly fitted or top-dose-only effect; inactive = no such curve, though single readings can be large or run the other way. Only a selection was taken, and actives are over-represented in it overall.
# Target: Bromodomain adjacent to zinc finger domain protein 2B (Homo sapiens) (UniProt Q9UIF8)
# Test: qHTS Assay for Inhibitors of BAZ2B; also: nearly all actives have a fitted effect of over 60% in size
# Conditions: AlphaScreen BAZ2B-H3K14Ac peptide displacement; series mostly up to 114 µM; activity change, negative = inhibition: at the top concentration
# Procedure, shortened: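 Protein-peptide AlphaScreen: BAZ2B 50 nM, b-H3K14Ac 50 nM, 1x PBS pH 7.4 + 0.01% Tween-20. Preincubation 30 min RT; cpd 30 min RT (top 110 uM); beads 20 min RT, light-protected.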
# % is scaled to controls: 0 for no effect and ±100 for the full control effect; potency is read from the fitted curve at half-maximal effect.
# Sequence of Bromodomain adjacent to zinc finger domain protein 2B (Homo sapiens) (Q9UIF8 whole entry, looked up, the tested form may be a part): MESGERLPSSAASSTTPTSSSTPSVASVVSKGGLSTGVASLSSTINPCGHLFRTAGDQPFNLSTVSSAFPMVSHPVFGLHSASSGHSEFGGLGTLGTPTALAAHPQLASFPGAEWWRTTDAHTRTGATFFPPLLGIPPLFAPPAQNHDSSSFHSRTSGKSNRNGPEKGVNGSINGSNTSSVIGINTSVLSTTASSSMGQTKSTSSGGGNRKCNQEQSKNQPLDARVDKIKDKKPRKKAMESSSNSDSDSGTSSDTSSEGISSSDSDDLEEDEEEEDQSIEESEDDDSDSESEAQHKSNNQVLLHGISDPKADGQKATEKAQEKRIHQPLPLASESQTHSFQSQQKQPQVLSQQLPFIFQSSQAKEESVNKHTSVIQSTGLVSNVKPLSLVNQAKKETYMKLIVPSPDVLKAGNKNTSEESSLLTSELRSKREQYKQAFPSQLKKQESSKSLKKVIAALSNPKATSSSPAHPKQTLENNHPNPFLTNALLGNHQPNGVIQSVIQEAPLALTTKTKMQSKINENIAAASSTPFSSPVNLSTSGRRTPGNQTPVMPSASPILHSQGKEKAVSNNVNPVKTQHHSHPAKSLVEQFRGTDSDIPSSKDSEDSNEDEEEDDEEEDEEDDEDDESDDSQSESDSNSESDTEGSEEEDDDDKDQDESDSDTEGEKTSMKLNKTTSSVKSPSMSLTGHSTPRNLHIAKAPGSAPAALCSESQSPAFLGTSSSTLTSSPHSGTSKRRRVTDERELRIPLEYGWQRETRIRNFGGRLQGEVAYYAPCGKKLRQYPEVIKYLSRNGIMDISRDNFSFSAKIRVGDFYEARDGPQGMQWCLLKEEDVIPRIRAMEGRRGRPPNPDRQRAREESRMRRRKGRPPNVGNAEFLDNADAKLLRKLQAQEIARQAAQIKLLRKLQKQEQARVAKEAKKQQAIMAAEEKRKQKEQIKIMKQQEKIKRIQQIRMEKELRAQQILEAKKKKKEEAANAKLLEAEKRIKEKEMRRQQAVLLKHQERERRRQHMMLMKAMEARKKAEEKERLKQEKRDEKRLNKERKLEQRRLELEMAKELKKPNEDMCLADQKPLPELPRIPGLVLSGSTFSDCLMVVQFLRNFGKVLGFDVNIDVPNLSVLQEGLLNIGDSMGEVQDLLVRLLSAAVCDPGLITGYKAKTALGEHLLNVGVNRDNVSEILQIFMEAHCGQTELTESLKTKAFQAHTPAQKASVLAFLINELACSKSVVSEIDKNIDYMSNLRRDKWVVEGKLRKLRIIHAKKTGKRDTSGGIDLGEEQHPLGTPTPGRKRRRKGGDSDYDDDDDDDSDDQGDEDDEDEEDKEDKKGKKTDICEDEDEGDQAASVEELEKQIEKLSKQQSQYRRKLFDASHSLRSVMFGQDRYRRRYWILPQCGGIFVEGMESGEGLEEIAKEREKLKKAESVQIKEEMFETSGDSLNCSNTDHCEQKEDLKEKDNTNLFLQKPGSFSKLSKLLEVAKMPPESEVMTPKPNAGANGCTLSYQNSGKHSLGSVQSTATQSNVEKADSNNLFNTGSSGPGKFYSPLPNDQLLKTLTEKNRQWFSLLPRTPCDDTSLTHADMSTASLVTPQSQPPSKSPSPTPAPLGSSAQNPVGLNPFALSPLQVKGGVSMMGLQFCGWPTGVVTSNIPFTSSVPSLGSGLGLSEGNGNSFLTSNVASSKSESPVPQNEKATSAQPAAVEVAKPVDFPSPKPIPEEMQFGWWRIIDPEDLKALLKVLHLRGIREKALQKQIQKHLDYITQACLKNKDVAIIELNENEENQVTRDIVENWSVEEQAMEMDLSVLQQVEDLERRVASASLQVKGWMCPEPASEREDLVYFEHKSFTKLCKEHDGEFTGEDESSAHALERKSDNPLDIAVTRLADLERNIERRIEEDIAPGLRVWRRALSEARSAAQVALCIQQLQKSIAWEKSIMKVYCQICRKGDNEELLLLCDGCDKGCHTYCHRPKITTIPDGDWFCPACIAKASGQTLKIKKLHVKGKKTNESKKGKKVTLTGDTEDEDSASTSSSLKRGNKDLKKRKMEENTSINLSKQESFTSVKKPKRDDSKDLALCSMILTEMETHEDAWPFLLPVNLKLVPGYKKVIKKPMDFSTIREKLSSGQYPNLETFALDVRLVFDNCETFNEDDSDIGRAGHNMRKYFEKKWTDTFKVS
Structure (SMILES),"activity change, negative = inhibition",Potency
COc1ccc(N2CC(NS(=O)(=O)c3ccc4ccccc4c3)CC2=O)cc1 (configuration not stated),-3.73% (inactive),
CCS(=O)(=O)c1nc(S(=O)(=O)c2ccc(C)cc2)c(NCc2ccc(Cl)cc2)s1,-7.97% (inactive),
Cn1c(=O)oc2cc(S(=O)(=O)CCC(=O)NCCc3ccc(Cl)cc3)ccc21,7.61% [at 57.1 µM] (inactive),
CC(=O)Nc1ccc(NC(=O)CCCc2nc(-c3ccc(C(C)(C)C)cc3)no2)cc1,-13.7% (inactive),
COc1ccccc1-c1cc(C(F)(F)F)nc(S(=O)(=O)CCCC(=O)Nc2cc(C)ccc2O)n1,-3.61% (inactive),
CCn1c2ccccc2c2nnc(SCC(=O)O)nc21,-5.77% (inactive),
COc1ccc(-c2cc(=O)c3c(O)cc(O[C@@H]4O[C@H](CO[C@@H]5O[C@@H](C)[C@H](O)[C@@H](O)[C@H]5O)[C@@H](O)[C@H](O)[C@H]4O)cc3o2)cc1O,-3.8% (inactive),
COc1cccc2cc(-c3nc(Cl)c4c5c(sc4n3)CC(C)CC5)c(=O)oc12 (configuration not stated),6.24% (inactive),
Cc1ccn2cc(-c3nonc3C)cc2c1,,56.2 µM (active)
O=C(CSc1nccn1Cc1ccc(F)cc1)NCc1ccccc1,-22% (inactive),
Cc1csc(=NC(=O)c2ccccc2)n1CCO,3.79% (inactive),
O=S(=O)(Nc1ccc2nc(-c3cccc(Cl)c3)oc2c1)c1ccccc1,-6.28% (inactive),
CCc1ccccc1NC(=O)N1CCC2(CC1)Oc1ccccc1C(=O)N2Cc1ccccc1F,-2.22% (inactive),
CCCCN=C1C([N+](=O)[O-])=CC=C2C1=NC1(CCCCC1)N2O,,2.24 µM (active)
CCCC(=O)Nc1cc(C(=O)NCc2ccc(OC)cc2)ccc1S(=O)(=O)c1ccc(Cl)cc1,7.79% (inactive),
c1ccc(C(c2ccccc2)N2CCN(Cc3nnnn3C3CCCCC3)CC2)cc1,4.36% (inactive),
COc1ccc(-c2cc(C(F)(F)F)nc(SCC(=O)N(C)Cc3ccccc3)n2)cc1OC,-1.08% (inactive),
O=C(c1ccc2c(c1)N(Cc1ccccc1)C(=O)c1ccccc1S2(=O)=O)N1CCC(Cc2ccccc2)CC1,-17.7% (inactive),
COc1ccccc1C(=O)Nc1c(C(=O)N(C)Cc2ccccc2)sc2nc(C)c(Cl)c(C)c12,-26% (inactive),
O=C(Nn1cc(C(=O)N2CCN(c3ccccc3F)CC2)c2ccccc2c1=O)c1cnccn1,,28.2 µM (active)
CSc1ncccc1C(=O)N1CCCC(CCC(=O)NCc2ccccc2F)C1 (configuration not stated),-0.331% (inactive),
CCOc1ccccc1C(=O)NC1(C(F)(F)F)NC(=O)N(CCc2ccc(OC)c(OC)c2)C1=O (configuration not stated),-25.7% (inactive),
COc1ccc(CC(=O)N/N=C/c2cc([N+](=O)[O-])cc(Br)c2O)cc1,-17.4% (inactive),
O=C(O)c1cscn1,,20 µM (active)
COc1ccc(-c2noc(-c3ccc(N4CCN(c5ccccc5)CC4)c([N+](=O)[O-])c3)n2)cc1OC,-13.6% (inactive),
Cc1ccccc1NC(=O)Cn1c(=O)n(CCCCC(=O)NCc2ccccc2Cl)c(=O)c2ccccc21,1.21% (inactive),

Structure (SMILES),"activity change, negative = inhibition",Potency
COC(=O)c1ccc2c(c1)N(CC(=O)Nc1ccc(C)c(C)c1)C(=O)c1ccccc1S2,-1.49% (inactive),
Cc1cccc(NC(=O)c2cc3c(C)nn(-c4ccccc4)c3s2)c1,5.11% (inactive),
COc1ccc(-c2cc(NCc3ccc(F)cc3)n3cnnc3n2)cc1,-2.56% (inactive),
COc1ccc2c(c1)C=C(C(=O)NCc1cc(Br)ccc1OC)CO2,-25.9% (inactive),
Fc1ccc(CN2CCc3nc(Nc4ccccc4)ncc3C2)cc1F,-24.7% (inactive),
COc1ccccc1/C=N/N1CCN(Cc2ccccc2Cl)CC1,,44.7 µM (active)
O=C(COC(=O)c1ccc(F)cc1F)Nc1ncccn1,,50.1 µM (active)
COCCNC(=O)Nc1ccc2nc(-c3ccco3)c(-c3ccco3)nc2c1,,5.62 µM (active)
COc1ccc(C(=O)Nc2nonc2-c2ccc(OC)c(OC)c2)cc1Cl,5.28% (inactive),
CC(=O)Nc1ccc(S(=O)(=O)N2CCN(c3ccccc3)CC2)cc1,0.312% (inactive),
O=C(N/N=C/c1c[nH]c2ccccc12)c1ccccc1O,6.98% (inactive),
CCOc1c(CNCc2ccc(C(=O)O)cc2)cccc1OC,-3.23% (inactive),
CCOC(=O)c1scc(-c2ccccc2)c1S(=O)(=O)Nc1ccccc1F,7.14% (inactive),
Cc1nc(NC(=O)c2cccc(Cl)c2)sc1-c1csc(Nc2cccc(Cl)c2)n1,-13.5% (inactive),
COc1cccc(C(=O)NC2(C(F)(F)F)C(=O)Nc3c2c(=O)[nH]c(=O)n3-c2ccc(C)cc2)c1 (configuration not stated),1.43% (inactive),
CCN1C(=O)/C(=C2\SC(N3CCCCC3)=NC2=O)c2ccccc21,,39.8 µM (active)
CCCCNc1ccc(-c2nc(-c3ccncc3)no2)cc1[N+](=O)[O-],-14.3% (inactive),
COCCNC(=S)N1CCC(NC(=O)C23CC4CC(CC(C4)C2)C3)CC1,-8.68% (inactive),
COc1ccccc1OCc1nc2ccccc2s1,38.4% (inactive),
COc1ccc(Cl)cc1NC(=O)CCC(=O)c1ccc(C)cc1,-0.278% (inactive),
COC(=O)c1ccc(/C=N/N2C(C)CCCC2C)cc1 (configuration not stated),,56.2 µM (active)
CN(C(=O)CSc1nc2ccccc2n1Cc1ccccc1C#N)c1ccccc1,-36.5% (inactive),
CCOC(=O)c1c(C)[nH]c(C)c1S(=O)(=O)NCC(=O)NCc1cccc(C)c1,-11.8% (inactive),
Cc1cccc(CC(=O)Nc2cccc(-c3cn4cccnc4n3)c2)c1,3.65% (inactive),
COc1ccc(S(=O)(=O)NCc2ccc(C(=O)N(C)Cc3ccco3)cc2)cc1,-3.81% (inactive),
O=C1c2ccccc2C(=O)c2c1cccc2N1CCN(Cc2ccccc2)CC1,,5.01 µM (active)

Structure (SMILES),"activity change, negative = inhibition",Potency
COc1ccc(C(=O)c2c(C)c(CCC#N)n3ccccc23)c(OC)c1,-17.9% (inactive),
COc1ccc2c(c1)Cc1sc(NC(=O)c3ccccc3Br)nc1-2,-32.6% (inactive),
COc1cc(OC)cc(C(=O)NCCc2csc3nc(-c4ccccc4F)nn23)c1,-3.6% (inactive),
Cc1cccc(N2CCN(Cc3c(C)n(C)n(-c4ccccc4)c3=O)CC2)c1C,5.93% (inactive),
COc1ccc(CCNC(=O)c2cnc3sc(N4CCCCCC4)nn3c2=O)cc1OC,-16.6% (inactive),
Cc1cc(C(=O)NNC(=S)Nc2ccccc2C)cs1,4.84% (inactive),
CCc1ccc2oc(-c3ccc(C)c(NC(=O)/C=C/c4ccco4)c3)nc2c1,-12.5% (inactive),
Cc1ccc(CSCC(=O)N(C)CC(=O)Nc2ccc(C)cc2)cc1,1.11% (inactive),
CCc1cnc2c(c1SCC(=O)c1ccccc1)c(=O)n(C)c(=O)n2C,-11.3% (inactive),
Cc1ccc(NC(=O)c2ccc3[nH]c(C)cc(=O)c3c2)c(C)c1,0.886% (inactive),
Cc1cc(C)cc(NC(=O)CCS(=O)(=O)c2cc3c4c(c2)CCN4C(=O)CC3)c1,5.77% (inactive),
Cc1nnc(N2CCC(C(=O)Nc3ccc(F)cc3)CC2)c2nn(-c3ccc(Cl)cc3)c(C)c12,-3.82% (inactive),
Cc1cc(NC(=O)CSc2nnc(Nc3ccccc3F)s2)no1,-5.7% (inactive),
COc1cccc(CNC(=O)Cn2c(=O)c3cccn3c3ccc(F)cc32)c1OC,4.05% (inactive),
CC1CC(C)CN(S(=O)(=O)c2cccc3nonc23)C1 (configuration not stated),-16.5% (inactive),
Cc1cccc(NC(=O)c2ccc(F)c(S(=O)(=O)N(C)C3CCCCC3)c2)c1,0.102% (inactive),
Cc1ccc(-n2c(SCC(=O)Nc3cccc(F)c3)nc3c(oc4ccccc43)c2=O)cc1C,-4.2% (inactive),
COC(=O)c1cc2occc2n1Cc1nc(-c2ccc(C)cc2)oc1C,-13.3% (inactive),
O=C(NCCNc1ccccc1[N+](=O)[O-])c1ccccc1F,8.95% [at 0.457 µM] (inactive),
Cc1ccc(OCCCC(=O)Nc2ccc(N3CCOCC3)cc2)cc1,-34.6% (inactive),
c1ccc(C2c3[nH]c4ccccc4c3CCN2Cc2cccn2-c2cccnc2)nc1 (configuration not stated),,31.6 µM (active)
COc1ccc2ccccc2c1/C=N/NC(=O)c1cc(C)[nH]n1,-26% (inactive),
S=c1[nH]nc(-c2ccncc2)n1/N=C/c1ccccc1Cl,-0.298% (inactive),
Cc1ccc(NC(=O)CSc2nc3c([nH]c4ccccc43)c(=O)n2-c2ccccc2)cc1Cl,,inactive
CCOc1ccc(NC(=O)C(CC(C)C)N2Cc3ccccc3C2=O)cc1 (configuration not stated),1.11% (inactive),
Cc1ccccc1OCCSc1nc2ccc(NC(=O)c3ccco3)cc2s1,-18.8% (inactive),

Structure (SMILES),"activity change, negative = inhibition",Potency
CC1CC(=O)Nc2ccccc2N1S(=O)(=O)c1cccs1 (configuration not stated),2.06% (inactive),
COC(=O)c1cc(S(=O)(=O)N2CCN(c3cc(Cl)ccc3C)CC2)c[nH]1,-34.9% (inactive),
Cc1ccc(CCCOC(=O)C[N+]2(C)CCCCC2)cc1,-29% (inactive),
O=C(Nc1ccccc1)c1ccco1,6.6% (inactive),
CCN(c1ccccc1)S(=O)(=O)c1cc(C(=O)NCc2ccccn2)ccc1C,4.88% (inactive),
CCOCCCn1c(SCC(=O)Nc2ccc(CC)cc2)nc2ccccc2c1=O,11.4% (inactive),
Cc1ccc(-n2c(=O)c3cccnc3n2CC(=O)NCc2ccc(F)cc2)cc1C,11.3% (inactive),
Cc1ccc(C)c(N2CCN(C(=O)Cn3ncc4c(=O)oc5ccc(C)cc5c43)CC2)c1,-26% (inactive),
COc1ccc(OC)c(-n2nnc(-c3nc(-c4cc(OC)c(OC)c(OC)c4)no3)c2C)c1,-2.45% (inactive),
Cc1cc(C)c(C2C3=C(Nc4c2c(C)nn4-c2ccccn2)c2ccccc2C3=O)c(C)c1 (configuration not stated),,10 µM (active)
COc1ccc(CCNC(=O)c2ccc3c(c2)nc(C)n3-c2ccc(Br)cc2)cc1OC,-23.5% (inactive),
Cc1ccc2nc(CN3CCN(S(=O)(=O)c4ccc(C)c(C)c4)CC3)oc2c1,-10.3% (inactive),
COc1cccc(C2Nc3cccc4cccc(c34)N2)c1,,35.5 µM (active)
CCOC(=O)C1CCN(C(c2ccc(F)cc2)c2sc3nc(-c4ccco4)nn3c2O)CC1 (configuration not stated),-19% (inactive),
COc1cc(-c2nn3c(-c4cccc(C)c4)nnc3s2)cc(OC)c1OC,-1.78% (inactive),
OC(CNCc1ccc2c(c1)OCO2)COc1ccccc1 (configuration not stated),-13.4% (inactive),
Cc1cc(F)ccc1NS(=O)(=O)c1ccc(-n2cccn2)cc1,-2.31% (inactive),
Cc1c(CCC(=O)O)c(=O)oc2c(C)c(OCc3ccccc3Cl)ccc12,,70.8 µM (active)
COC(=O)c1c(NC(=O)C(C)Oc2ccc(Cl)c(C)c2)sc(C)c1C (configuration not stated),59.2% (inactive),
CCCn1c(NCc2ccc(N(CC)CC)cc2)nc2ccccc21,,39.8 µM (active)
C#CCOCCOCCOCCNc1nc(N2CCN(C(=O)[C@H](CCC(=O)O)n3cc(C(N)CO)nn3)CC2)nc(N2CCN(C(=O)[C@H](Cc3ccc(O)cc3)n3cc(C(N)[C@H](C)CC)nn3)CC2)n1 (some centres not stated),,39.8 µM (active)
Cn1c(SCC(=O)N2CCCc3ccccc32)ncc(C(=O)Nc2ccc(F)cc2)c1=O,1.92% (inactive),
CCc1ccc(NC(=O)CN2C(=O)C(c3ccccc3)=NC23CCCCCC3)cc1,-1.33% (inactive),
Cc1ccc(NC(=S)NCCc2ccc(Cl)cc2)c(C)c1,,79.4 µM (active)
